The text below walks through data of the supplement of paper PMC10849652.

Targets with a hit are over-represented here; the source holds about 7,900 in all. About 0.6% of all pairs of compound and target were hits.

Sequence of UniProt Q8NEW0 (Q8NEW0 whole entry, looked up): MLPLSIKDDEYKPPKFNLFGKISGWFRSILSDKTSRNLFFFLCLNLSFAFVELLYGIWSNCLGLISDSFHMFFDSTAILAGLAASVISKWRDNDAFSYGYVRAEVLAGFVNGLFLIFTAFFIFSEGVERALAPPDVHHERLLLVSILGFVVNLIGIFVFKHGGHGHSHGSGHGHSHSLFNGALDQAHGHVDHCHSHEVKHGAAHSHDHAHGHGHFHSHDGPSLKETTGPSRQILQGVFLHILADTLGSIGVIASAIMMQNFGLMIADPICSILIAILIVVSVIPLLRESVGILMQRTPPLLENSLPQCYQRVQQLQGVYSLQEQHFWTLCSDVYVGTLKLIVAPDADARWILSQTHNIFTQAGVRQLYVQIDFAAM
Sequence of UniProt Q9BZD2 (Q9BZD2 whole entry, looked up): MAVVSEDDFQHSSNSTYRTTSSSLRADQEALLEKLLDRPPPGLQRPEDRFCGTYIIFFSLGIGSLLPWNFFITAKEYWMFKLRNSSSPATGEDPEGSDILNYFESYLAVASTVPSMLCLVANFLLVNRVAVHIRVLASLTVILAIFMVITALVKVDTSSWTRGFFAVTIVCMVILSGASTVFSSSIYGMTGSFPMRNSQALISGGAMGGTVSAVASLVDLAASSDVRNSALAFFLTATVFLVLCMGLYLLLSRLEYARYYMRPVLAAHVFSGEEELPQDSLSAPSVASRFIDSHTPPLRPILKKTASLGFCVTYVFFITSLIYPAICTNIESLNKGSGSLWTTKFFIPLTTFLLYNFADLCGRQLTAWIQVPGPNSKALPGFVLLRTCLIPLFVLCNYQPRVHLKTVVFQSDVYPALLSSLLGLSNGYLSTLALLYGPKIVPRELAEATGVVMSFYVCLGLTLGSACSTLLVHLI
Sequence of UniProt O14776 (O14776 whole entry, looked up): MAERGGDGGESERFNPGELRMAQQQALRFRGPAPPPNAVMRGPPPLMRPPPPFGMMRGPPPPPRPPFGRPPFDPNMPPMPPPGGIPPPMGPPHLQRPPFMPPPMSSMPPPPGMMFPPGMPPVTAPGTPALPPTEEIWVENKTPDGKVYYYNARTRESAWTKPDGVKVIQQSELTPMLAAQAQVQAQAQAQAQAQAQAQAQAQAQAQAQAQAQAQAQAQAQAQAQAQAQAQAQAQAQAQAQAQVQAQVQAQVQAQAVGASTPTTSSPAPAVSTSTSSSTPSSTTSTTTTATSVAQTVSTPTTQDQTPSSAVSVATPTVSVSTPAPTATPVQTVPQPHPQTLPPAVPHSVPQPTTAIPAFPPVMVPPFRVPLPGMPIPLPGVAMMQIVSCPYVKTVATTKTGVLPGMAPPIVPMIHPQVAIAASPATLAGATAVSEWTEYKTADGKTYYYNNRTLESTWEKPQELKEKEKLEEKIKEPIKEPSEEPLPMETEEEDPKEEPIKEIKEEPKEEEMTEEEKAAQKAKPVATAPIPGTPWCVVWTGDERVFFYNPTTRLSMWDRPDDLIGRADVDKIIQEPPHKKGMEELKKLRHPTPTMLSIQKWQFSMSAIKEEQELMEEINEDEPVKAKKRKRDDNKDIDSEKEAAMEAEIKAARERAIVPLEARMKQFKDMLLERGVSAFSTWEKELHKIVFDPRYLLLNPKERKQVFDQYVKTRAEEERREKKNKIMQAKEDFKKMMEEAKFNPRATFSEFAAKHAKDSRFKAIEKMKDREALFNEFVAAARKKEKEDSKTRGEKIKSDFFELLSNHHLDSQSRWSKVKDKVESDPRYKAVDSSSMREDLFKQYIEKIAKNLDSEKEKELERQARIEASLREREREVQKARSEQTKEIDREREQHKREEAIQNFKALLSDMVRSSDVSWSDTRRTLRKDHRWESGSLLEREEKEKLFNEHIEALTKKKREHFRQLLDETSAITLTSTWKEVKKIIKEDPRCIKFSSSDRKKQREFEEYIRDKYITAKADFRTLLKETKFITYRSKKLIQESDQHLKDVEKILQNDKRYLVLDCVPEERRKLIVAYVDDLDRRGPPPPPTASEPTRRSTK
Sequence of UniProt P02786 (P02786 whole entry, looked up): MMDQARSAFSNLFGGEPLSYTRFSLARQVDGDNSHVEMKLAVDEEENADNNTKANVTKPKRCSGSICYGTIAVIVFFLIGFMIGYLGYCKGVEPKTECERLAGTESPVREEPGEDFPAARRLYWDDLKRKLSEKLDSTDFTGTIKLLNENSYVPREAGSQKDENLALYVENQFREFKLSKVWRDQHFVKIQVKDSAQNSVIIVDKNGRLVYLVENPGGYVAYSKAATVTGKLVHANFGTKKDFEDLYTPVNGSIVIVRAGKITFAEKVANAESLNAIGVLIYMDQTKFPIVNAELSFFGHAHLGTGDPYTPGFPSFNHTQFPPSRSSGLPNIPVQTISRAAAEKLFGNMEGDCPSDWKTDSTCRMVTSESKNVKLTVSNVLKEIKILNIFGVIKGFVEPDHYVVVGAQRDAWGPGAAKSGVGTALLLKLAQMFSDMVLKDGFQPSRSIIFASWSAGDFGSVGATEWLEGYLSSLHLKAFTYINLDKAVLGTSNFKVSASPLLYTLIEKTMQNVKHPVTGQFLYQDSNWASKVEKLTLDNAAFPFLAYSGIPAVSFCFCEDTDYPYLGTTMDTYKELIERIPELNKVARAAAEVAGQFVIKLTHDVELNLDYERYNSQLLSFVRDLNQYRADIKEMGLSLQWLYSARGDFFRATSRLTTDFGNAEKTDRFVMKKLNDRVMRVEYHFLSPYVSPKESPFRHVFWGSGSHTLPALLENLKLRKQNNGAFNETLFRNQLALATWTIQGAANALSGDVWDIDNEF
Sequence of UniProt Q96CQ1 (Q96CQ1 whole entry, looked up): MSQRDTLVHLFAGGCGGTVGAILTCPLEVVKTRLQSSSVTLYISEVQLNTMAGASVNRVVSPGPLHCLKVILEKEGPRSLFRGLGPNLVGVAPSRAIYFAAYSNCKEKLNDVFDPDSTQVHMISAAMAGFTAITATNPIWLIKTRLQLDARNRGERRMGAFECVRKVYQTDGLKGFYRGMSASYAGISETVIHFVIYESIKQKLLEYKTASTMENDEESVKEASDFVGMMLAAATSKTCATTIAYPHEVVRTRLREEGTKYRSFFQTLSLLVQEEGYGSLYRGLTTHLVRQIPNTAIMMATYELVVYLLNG
Sequence of UniProt Q5JUR7 (Q5JUR7 whole entry, looked up): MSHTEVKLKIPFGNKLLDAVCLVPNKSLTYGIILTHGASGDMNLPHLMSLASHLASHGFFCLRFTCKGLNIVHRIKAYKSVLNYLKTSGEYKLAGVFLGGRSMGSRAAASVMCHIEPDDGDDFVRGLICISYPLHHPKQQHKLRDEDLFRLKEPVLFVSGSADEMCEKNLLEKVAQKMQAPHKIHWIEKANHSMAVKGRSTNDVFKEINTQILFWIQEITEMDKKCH
Sequence of UniProt P62318 (P62318 whole entry, looked up): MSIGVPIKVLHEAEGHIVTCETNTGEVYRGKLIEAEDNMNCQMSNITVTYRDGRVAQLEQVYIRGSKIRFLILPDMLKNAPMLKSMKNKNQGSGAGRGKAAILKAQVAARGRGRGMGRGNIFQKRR
Sequence of UniProt Q9UMY4 (Q9UMY4 whole entry, looked up): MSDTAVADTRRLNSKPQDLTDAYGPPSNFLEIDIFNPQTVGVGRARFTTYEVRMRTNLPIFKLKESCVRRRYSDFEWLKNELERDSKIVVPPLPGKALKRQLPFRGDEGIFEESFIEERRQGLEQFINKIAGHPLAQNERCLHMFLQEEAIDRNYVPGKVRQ
Sequence of UniProt Q8WXA9 (Q8WXA9 whole entry, looked up): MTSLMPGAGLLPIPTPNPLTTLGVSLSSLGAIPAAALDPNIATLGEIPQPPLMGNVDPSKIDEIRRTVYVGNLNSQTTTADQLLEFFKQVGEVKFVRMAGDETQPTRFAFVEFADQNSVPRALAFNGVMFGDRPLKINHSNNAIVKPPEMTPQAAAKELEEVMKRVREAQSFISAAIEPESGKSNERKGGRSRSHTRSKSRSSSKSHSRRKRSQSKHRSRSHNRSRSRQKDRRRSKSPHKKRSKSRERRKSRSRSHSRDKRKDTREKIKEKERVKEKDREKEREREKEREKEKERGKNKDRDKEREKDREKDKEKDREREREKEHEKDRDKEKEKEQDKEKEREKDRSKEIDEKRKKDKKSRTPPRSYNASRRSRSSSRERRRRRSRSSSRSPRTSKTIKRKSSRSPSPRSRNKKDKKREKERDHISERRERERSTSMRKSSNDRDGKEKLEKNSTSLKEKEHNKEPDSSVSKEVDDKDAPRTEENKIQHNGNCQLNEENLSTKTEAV
Sequence of UniProt Q9NQZ5 (Q9NQZ5 whole entry, looked up): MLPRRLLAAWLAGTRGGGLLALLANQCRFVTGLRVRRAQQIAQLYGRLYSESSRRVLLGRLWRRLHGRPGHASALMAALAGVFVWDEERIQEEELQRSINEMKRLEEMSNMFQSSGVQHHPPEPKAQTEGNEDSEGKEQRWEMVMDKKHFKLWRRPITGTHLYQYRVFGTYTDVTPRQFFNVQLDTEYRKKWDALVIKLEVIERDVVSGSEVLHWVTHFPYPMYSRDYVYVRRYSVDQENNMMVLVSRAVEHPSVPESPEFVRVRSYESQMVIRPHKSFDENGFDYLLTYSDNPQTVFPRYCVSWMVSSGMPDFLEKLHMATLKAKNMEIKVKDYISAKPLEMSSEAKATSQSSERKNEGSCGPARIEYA
Sequence of UniProt Q9P016 (Q9P016 whole entry, looked up): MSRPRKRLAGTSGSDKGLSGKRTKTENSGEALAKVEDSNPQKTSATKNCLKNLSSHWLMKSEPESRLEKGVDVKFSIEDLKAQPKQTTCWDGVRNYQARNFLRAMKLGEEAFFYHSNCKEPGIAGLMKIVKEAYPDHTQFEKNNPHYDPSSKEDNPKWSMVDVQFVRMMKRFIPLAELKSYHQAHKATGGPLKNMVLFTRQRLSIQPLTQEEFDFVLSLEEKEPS
Sequence of UniProt O95772 (O95772 whole entry, looked up): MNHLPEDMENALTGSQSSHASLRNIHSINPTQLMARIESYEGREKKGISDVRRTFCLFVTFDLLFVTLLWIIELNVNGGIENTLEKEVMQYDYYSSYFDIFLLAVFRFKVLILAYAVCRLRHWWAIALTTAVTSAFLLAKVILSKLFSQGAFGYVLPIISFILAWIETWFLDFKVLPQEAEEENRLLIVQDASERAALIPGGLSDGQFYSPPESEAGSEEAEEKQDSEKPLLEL

Compound in the assay: C1=CC2=C(C=CC(=C2)/C=C\3/C(=O)NC(=NCC4=CC=CS4)S3)N=C1
Kind of assay: log2 fold change, soluble protein after heating vs DMSO (PISA); higher = thermal stabilisation; K562 cells, 10 uM, 30 min; active = over 0.2 and 3.5 SD of the protein, either way, in both replicates (recomputed). The method in brief:
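Aliquots of K562 cells (2×10^6 cells/mL) treated with 10 μM compound for 30 min were heated for 3 min over 48°C-58°C. After pooling and extraction in PBS with 0.5% NP-40 at 4°C, soluble protein from a 21,000xg, 90 min spin was quantified by TMTpro 16plex LC-MS/MS with channel sums equalised. Thermal stability is expressed against control samples, from duplicates, as a log2 fold change.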
With STAT3 (UniProt P40763), the log2 fold change was 0.031 (inactive).
Under SNX3 (UniProt O60493) stands 0.078 (inactive).
Next, SLC25A42 (UniProt Q86VD7): -0.032 (inactive).
Next, STRN (UniProt O43815): -0.008 (inactive).
Regarding SNX11 (UniProt Q9Y5W9), the log2 fold change was -0.048 (inactive).
For STARD3NL (UniProt O95772), the log2 fold change is 0.169 (inactive).
Consider SNX12 isoform 1 (UniProt Q9UMY4), for which the log2 fold change was 0.065 (inactive).
Take SRC isoform 2 (UniProt P12931): the log2 fold change was 0.088 (inactive).
Under SLIRP (UniProt Q9GZT3) stands 0.067 (inactive); under SPG11 (UniProt Q96JI7), 0.128 (inactive).
Next, TMBIM1 (UniProt Q969X1): 0.198 (inactive).
Next, TJP2 isoform 7 (UniProt Q9UDY2): 0.029 (inactive); SMAD2 (UniProt Q15796): 0.069 (inactive).
Turning to TERF2IP (UniProt Q9NYB0), the log2 fold change is 0.022 (inactive).
Next, STK25 (UniProt O00506): 0.021 (inactive).
Next, STARD7 (UniProt Q9NQZ5): 0.031 (inactive); TCERG1 (UniProt O14776): 0.067 (inactive).
As for SREK1 isoform 2 (UniProt Q8WXA9), the log2 fold change is -0.149 (inactive).
Next, TBC1D23 (UniProt Q9NUY8): 0.071 (inactive).
Next, TGFBI (UniProt Q15582): 0.132 (inactive); TFRC (UniProt P02786): 0.037 (inactive); SSR4 (UniProt P51571): 0.059 (inactive).
Regarding THYN1 (UniProt Q9P016), the log2 fold change is 0 (inactive).
Under SLC44A2 isoform 2 (UniProt Q8IWA5) stands 0.019 (inactive).
For SLC25A36 (UniProt Q96CQ1), the log2 fold change is 0.031 (inactive).
Next, TEX30 (UniProt Q5JUR7): 0.188 (inactive).
In the case of TLK1 (UniProt Q9UKI8), the log2 fold change was 0.042 (inactive).
Next, SRI (UniProt P30626): 0.09 (inactive); SLC35F6 (UniProt Q8N357): -0.013 (inactive); SPTBN4 (UniProt Q9H254): 0.066 (inactive).
For SNRPD3 (UniProt P62318), the log2 fold change is 0.012 (inactive).
Next, SLC29A3 (UniProt Q9BZD2): 0.042 (inactive); SLC27A1 (UniProt Q6PCB7): 0.061 (inactive).
Turning to SLC30A7 (UniProt Q8NEW0), the log2 fold change was -0.086 (inactive).
As for SLC7A6OS (UniProt Q96CW6), the log2 fold change is 0.007 (inactive).
Turning to STEAP3 isoform 2 (UniProt Q658P3), the log2 fold change was 0.053 (inactive).
Regarding TAX1BP1 (UniProt Q86VP1), the log2 fold change is 0.035 (inactive).
